In PubChem BioAssay AID602405 (Broad Institute, 2012):
Out of some 360,000 compounds screened, about 350 (0.097%) were called active. The full list was thinned out, with actives kept by preference. A number with no mark means an inactive call. Cut-off read from the data, not from the text of the source: active = inhibition above about 16% (passing the limit was not always enough); inconclusive = no clear call, values can overlap the other calls; inactive = below that.

Test system: UDP-N-acetylbacillosamine N-acetyltransferase PglD (Campylobacter jejuni)
Assay: C. jejuni PglD acetyltransferase inhibitors, primary screen, biochemical, DTNB colorimetric, single point (AID 602405)
Conditions: purified PglD enzyme, DTNB colorimetric CoA detection; at 12.5 µM; hits give high values

Row | Structure (SMILES) | inhibition
1 | CC(NC(=O)c1ccc(Cl)cc1)C(=O)N1CCCCC1 (stereo not drawn) | 24% (active)
2 | CO[C@H]1CN(C)C(=O)c2ccc(NC(=O)C3CC3)cc2OC[C@@H](C)N(C)C[C@H]1C | 4.48%
3 | C/C=C/c1ccc2c(c1)O[C@@H](CN(C)C(=O)C1CCOCC1)[C@H](C)CN([C@H](C)CO)S2(=O)=O | -2.4%
4 | CC(C)CC#Cc1cnc2c(c1)C(=O)N([C@H](C)CO)C[C@H](C)[C@@H](CN(C)C(=O)Cc1cccnc1)O2 | -1.63%
5 | C[C@@H]1CN([C@@H](C)CO)C(=O)c2cc(NC(=O)CCCN(C)C)ccc2O[C@@H](C)CCCCO[C@H]1CN(C)Cc1ccc2c(c1)OCO2 | -1.38%
6 | C[C@@H]1CN([C@@H](C)CO)C(=O)c2cc(C#CCN(C)C)cnc2O[C@@H]1CN(C)Cc1ccccn1 | 3.09%
7 | CCCNC(=O)N1[C@H](C#N)[C@@H](c2ccc(C3=CCCC3)cc2)[C@H]1CO | 10.3%
8 | C[C@H]1CCCCO[C@H](CN(C)CC2CC2)[C@@H](C)CN([C@@H](C)CO)C(=O)c2cc(NS(C)(=O)=O)ccc2O1 | 32%
9 | COc1ccc(-c2ccc3c(c2)O[C@@H](CN(C)CC2CCOCC2)[C@@H](C)CN([C@@H](C)CO)S3(=O)=O)cc1 | -0.251%
10 | CCCNC(=O)C[C@H]1C[C@@H]2c3cc(NC(=O)c4ccc5c(c4)OCO5)ccc3O[C@@H]2[C@@H](CO)O1 | -7.26%
11 | Cc1ccc(S(=O)(=O)Nc2ccc3c(c2)C(=O)N([C@H](C)CO)C[C@H](C)[C@@H](CN(C)C(=O)NC(C)C)OCCCC[C@@H](C)O3)cc1 | -2.85%
12 | Cc1noc(C)c1NC(=O)N(C)C[C@@H]1Oc2ccc(NS(C)(=O)=O)cc2C(=O)N([C@H](C)CO)C[C@@H]1C | -1.3%
13 | Cc1ccccc1-c1ccc2c(c1)O[C@H](CN(C)C)[C@H](C)CN([C@@H](C)CO)S2(=O)=O | 4.9%
14 | C[C@H]1CN([C@@H](C)CO)C(=O)c2cc(/C=C/c3ccccc3)cnc2O[C@@H]1CN(C)C(=O)NC1CCCCC1 | 4.19%
15 | O=C(NC[C@@H]1[C@H](c2ccccc2)[C@H](CO)N1CC1CCCC1)c1cccnc1 | 1.03%
16 | CCCC(=O)Nc1ccc2c(c1)C(=O)N(C)[C@H]1CC[C@@H](CC(=O)NCc3cccc(F)c3)O[C@H]1CO2 | 0.49%
17 | Cc1noc(C)c1NC(=O)N(C)C[C@@H]1Oc2ccc(NC(=O)Nc3ccc4c(c3)OCO4)cc2C(=O)N([C@H](C)CO)C[C@H]1C | -1.03%
18 | CC(C)C#Cc1ccc([C@@H]2[C@H]3CN(C(=O)NC(C)C)CCCCN3[C@H]2CO)cc1 | 1.97%
